From the supplement of paper PMC10849652
The full data set covers some 7,900 targets. This sample favours those with a hit. About 0.6% of all pairs of compound and target were hits.

How the values were obtained:
Assay in all cases: log2 fold change, soluble protein after heating vs DMSO (PISA); higher = thermal stabilisation; K562 cells, 10 uM, 30 min; active = over 0.2 and 3.5 SD of the protein, either way, in both replicates (recomputed)
[1] = compound: CN1CCN(CCOc2cc(OC3CCOCC3)c3c(Nc4c(Cl)ccc5c4OCO5)ncnc3c2)CC1 [saracatinib]
Method in brief: (§1)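 Thermal stability values are relative to control samples and come from duplicates. They are expressed as log2 fold changes. For measurement, K562 cells (2×10^6 cells/mL) received 10 μM compound for 30 min, and aliquots were heated for 3 min over 48°C-58°C, pooled, and extracted at 4°C in PBS with 0.5% NP-40. Soluble protein, the supernatant after 21,000xg for 90 min, was quantified by TMTpro 16plex LC-MS/MS with equalised channel sums.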

[2] = compound: CN1CCN(c2nc(C3=C(c4c[nH]c5ccccc45)C(=O)NC3=O)c3ccccc3n2)CC1 [sotrastaurin]
Method in brief: as §1

[3] = compound: CN1CC[C@H](c2c(O)cc(O)c3c(=O)cc(-c4ccccc4Cl)oc23)[C@H](O)C1 [alvocidib]
Method in brief: as §1

[4] = compound: CN1CCc2c(c3ccccc3n2Cc2ccc(C(=O)NO)cc2)C1 [Tubastatin A]
Method in brief: as §1

[5] = compound: CNC(=O)C1=CC=CC=C1NC2=NC(=NC=C2Cl)NC3=C(C=C(C=C3)N4CCOCC4)OC
Method in brief: as §1

[6] = compound: CNc1nc(-c2ccc3c(N)n[nH]c3c2)cc(N2C[C@@H](C(=O)NC3CCCCC3)CC[C@H]2C)n1
Method in brief: as §1

[7] = compound: COC1=CC=C(C=C1)CN2C=CC3=C2C=C(C=C3)C(=O)NO
Method in brief: as §1

[8] = compound: CON(C)C(=O)N1N=C(c2cc(F)ccc2F)S[C@@]1(CCCN)c1ccccc1 [filanesib]
Method in brief: as §1

[9] = compound: CO[C@H]1C[C@@H]2CC[C@@H](C)[C@@](O)(O2)C(=O)C(=O)N2CCCC[C@H]2C(=O)O[C@H]([C@H](C)C[C@@H]2CC[C@H](n3cnnn3)[C@H](OC)C2)CC(=O)[C@H](C)/C=C(\C)[C@@H](O)[C@@H](OC)C(=O)[C@H](C)C[C@H](C)/C=C/C=C/C=C/1C [zotarolimus]
Method in brief: as §1

[10] = compound: COc1cc2nc(-c3cc(F)ccc3O)nc(N[C@@H]3CNC[C@H]3C(C)(C)O)c2cc1OC
Method in brief: as §1

[11] = compound: COc1cc2ncnc(Nc3ccc(F)c(Cl)c3)c2cc1OCCCN1CCOCC1 [gefitinib]
Method in brief: as §1

[12] = compound: CS(=O)(=O)CCNCc1ccc(-c2ccc3ncnc(Nc4ccc(OCc5cccc(F)c5)c(Cl)c4)c3c2)o1 [lapatinib]
Method in brief: as §1

[13] = compound: CS(=O)(=O)N1CCN(Cc2cc3nc(-c4cccc5[nH]ncc45)nc(N4CCOCC4)c3s2)CC1 [pictilisib]
Method in brief: as §1

[14] = compound: CNC(=O)c1ccc(Nc2ncc(C(F)(F)F)c(NCc3nccnc3N(C)S(C)(=O)=O)n2)cc1 [defactinib]
Method in brief: as §1

[15] = compound: CNCc1ccc(-c2[nH]c3cc(F)cc4c3c2CCNC4=O)cc1 [rucaparib]
Method in brief: as §1

[16] = compound: COC(=O)N[C@@H](C)CNc1nccc(-c2cn(C(C)C)nc2-c2cc(Cl)cc(NS(C)(=O)=O)c2F)n1 [encorafenib]
Method in brief: as §1

[17] = compound: COC(=O)[C@H](CCSC)NC(=O)C1=C(C=C(C=C1)NC[C@H](CS)N)C2=CC=CC=C2
Method in brief: as §1

[18] = compound: COc1cc(C(=O)O)ccc1NC(=O)[C@@H]1N[C@@H](CC(C)(C)C)[C@](C#N)(c2ccc(Cl)cc2F)[C@H]1c1cccc(Cl)c1F [idasanutlin]
Method in brief: as §1

[19] = compound: COc1cc(Nc2ncc3c(n2)-c2ccc(Cl)cc2C(c2c(F)cccc2OC)=NC3)ccc1C(=O)O [alisertib]
Method in brief: as §1

[20] = compound: COc1cccc2cc(-c3nc([C@H]4CC[C@H](C(=O)O)CC4)n4ncnc(N)c34)[nH]c12
Method in brief: as §1

Measured: log2 fold change

SAMD4B (UniProt Q5PRF9)
inactive: [1] -0.349 | [2] -0.036 | [3] -0.059 | [4] 0.167 | [5] -0.132 | [6] 0.096 | [7] 0.075 | [8] 0.139 | [9] 0.072 | [10] 0.14 | [11] 0.146 | [12] -0.036 | [13] -0.044

RPS3A (UniProt P61247)
inactive: [1] -0.034 | [2] 0.015 | [3] 0.171 | [4] 0.075 | [5] 0.105 | [14] 0.192 | [15] 0.101 | [6] 0.069 | [16] 0.047 | [17] -0.018 | [7] -0.112 | [8] 0.117 | [9] 0.006 | [18] 0.069 | [19] -0.052 | [10] -0.009 | [11] -0.06 | [20] -0.152 | [12] 0.053 | [13] -0.078

SCAMP2 (UniProt O15127)
inactive: [1] 0.084 | [2] 0.096 | [3] -0.155 | [4] 0.019 | [5] 0.027 | [14] -0.086 | [15] -0.321 | [6] 0.028 | [16] 0.349 | [17] 0.101 | [8] 0.036 | [9] 0.171 | [18] -0.1 | [19] -0.087 | [10] -0.035 | [11] 0.036 | [20] 0.042 | [12] 0.009 | [13] 0.199

SLC12A9 (UniProt Q9BXP2)
UniProt Q9BXP2, sequence (Q9BXP2 whole entry, looked up): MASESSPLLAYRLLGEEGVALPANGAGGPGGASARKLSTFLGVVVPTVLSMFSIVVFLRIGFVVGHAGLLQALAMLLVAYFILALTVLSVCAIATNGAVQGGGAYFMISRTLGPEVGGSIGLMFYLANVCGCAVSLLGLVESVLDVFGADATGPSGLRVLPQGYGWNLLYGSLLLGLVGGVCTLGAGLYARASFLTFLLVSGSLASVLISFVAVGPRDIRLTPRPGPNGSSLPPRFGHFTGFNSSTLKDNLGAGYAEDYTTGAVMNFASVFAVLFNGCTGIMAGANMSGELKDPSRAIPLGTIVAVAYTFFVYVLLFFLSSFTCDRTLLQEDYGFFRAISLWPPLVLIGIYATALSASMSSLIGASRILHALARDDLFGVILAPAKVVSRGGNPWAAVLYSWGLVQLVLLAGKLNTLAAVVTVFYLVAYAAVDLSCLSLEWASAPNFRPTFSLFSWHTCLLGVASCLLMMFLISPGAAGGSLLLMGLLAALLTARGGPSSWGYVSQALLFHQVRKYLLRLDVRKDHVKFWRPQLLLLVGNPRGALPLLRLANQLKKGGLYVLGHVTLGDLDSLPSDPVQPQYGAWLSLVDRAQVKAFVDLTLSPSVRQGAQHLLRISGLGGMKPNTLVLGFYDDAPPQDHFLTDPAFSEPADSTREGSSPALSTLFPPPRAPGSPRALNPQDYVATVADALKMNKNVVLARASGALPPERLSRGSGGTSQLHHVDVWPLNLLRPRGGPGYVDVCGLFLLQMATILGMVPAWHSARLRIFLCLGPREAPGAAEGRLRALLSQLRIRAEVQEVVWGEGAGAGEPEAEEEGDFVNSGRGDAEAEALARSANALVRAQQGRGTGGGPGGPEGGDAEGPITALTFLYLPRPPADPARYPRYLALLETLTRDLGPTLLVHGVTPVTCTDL
inactive: [1] 0.102 | [2] 0.016 | [3] -0.094 | [4] -0.09 | [5] -0.016 | [14] -0.043 | [15] -0.073 | [6] -0.068 | [16] -0.017 | [17] -0.01 | [7] -0.022 | [8] -0.093 | [9] 0.091 | [18] 0.044 | [19] -0.106 | [10] 0.049 | [11] -0.151 | [20] 0.023 | [12] 0.075 | [13] -0.121

RNF167 (UniProt Q9H6Y7)
inactive: [1] -0.03 | [2] 0.064 | [3] 0.055 | [4] -0.021 | [5] 0.035 | [14] 0.059 | [6] 0.042 | [17] -0.006 | [7] -0.062 | [8] -0.032 | [9] -0.033 | [18] 0.018 | [19] -0.014 | [10] -0.084 | [11] -0.013 | [20] 0.016 | [12] 0.024 | [13] -0.029

RSL1D1 (UniProt O76021)
active: [14] 0.83
inactive: [1] -0.086 | [2] 0.05 | [3] 0.481 | [4] 0.06 | [5] 0.004 | [15] 0.359 | [6] 0.097 | [16] 0.117 | [17] 0.079 | [7] -0.094 | [8] 0.543 | [9] 0.055 | [18] 0.363 | [19] -0.202 | [10] 0.181 | [11] -0.031 | [20] -0.065 | [12] 0.181 | [13] -0.013

RAF1 isoform 2 (UniProt P04049)
inactive: [1] -0.029 | [2] -0.167 | [3] -0.105 | [4] -0.036 | [5] 0.078 | [14] -0.075 | [15] 0.125 | [6] 0.176 | [17] -0.069 | [7] 0.035 | [8] 0.085 | [9] -0.024 | [18] -0.102 | [19] 0.139 | [10] -0.246 | [20] -0.067 | [12] 0.051 | [13] 0.207
active: [16] 0.737

SDHAF4 (UniProt Q5VUM1)
UniProt Q5VUM1, sequence (Q5VUM1 whole entry, looked up): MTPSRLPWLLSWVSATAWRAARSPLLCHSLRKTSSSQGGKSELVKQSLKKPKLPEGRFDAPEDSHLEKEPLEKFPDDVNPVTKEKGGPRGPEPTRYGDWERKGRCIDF
inactive: [1] 0.139 | [2] 0.072 | [3] 0.079 | [4] 0.086 | [5] -0.037 | [15] -0.067 | [6] -0.032 | [16] -0.01 | [7] -0.072 | [8] 0.034 | [9] -0.01 | [18] -0.223 | [19] -0.073 | [10] -0.026 | [11] 0.026 | [20] 0.096 | [12] -0.154

RRP36 (UniProt Q96EU6)
inactive: [1] -0.021 | [2] -0.067 | [3] 0.211 | [4] 0.17 | [5] 0.073 | [14] 0.351 | [15] 0.057 | [6] 0.007 | [16] 0.092 | [17] 0.05 | [8] 0.372 | [9] -0.054 | [18] 0.203 | [19] -0.217 | [10] 0.01 | [11] -0.042 | [20] -0.268 | [12] 0.088 | [13] -0.181

RBM25 (UniProt P49756)
UniProt P49756, sequence (P49756 whole entry, looked up): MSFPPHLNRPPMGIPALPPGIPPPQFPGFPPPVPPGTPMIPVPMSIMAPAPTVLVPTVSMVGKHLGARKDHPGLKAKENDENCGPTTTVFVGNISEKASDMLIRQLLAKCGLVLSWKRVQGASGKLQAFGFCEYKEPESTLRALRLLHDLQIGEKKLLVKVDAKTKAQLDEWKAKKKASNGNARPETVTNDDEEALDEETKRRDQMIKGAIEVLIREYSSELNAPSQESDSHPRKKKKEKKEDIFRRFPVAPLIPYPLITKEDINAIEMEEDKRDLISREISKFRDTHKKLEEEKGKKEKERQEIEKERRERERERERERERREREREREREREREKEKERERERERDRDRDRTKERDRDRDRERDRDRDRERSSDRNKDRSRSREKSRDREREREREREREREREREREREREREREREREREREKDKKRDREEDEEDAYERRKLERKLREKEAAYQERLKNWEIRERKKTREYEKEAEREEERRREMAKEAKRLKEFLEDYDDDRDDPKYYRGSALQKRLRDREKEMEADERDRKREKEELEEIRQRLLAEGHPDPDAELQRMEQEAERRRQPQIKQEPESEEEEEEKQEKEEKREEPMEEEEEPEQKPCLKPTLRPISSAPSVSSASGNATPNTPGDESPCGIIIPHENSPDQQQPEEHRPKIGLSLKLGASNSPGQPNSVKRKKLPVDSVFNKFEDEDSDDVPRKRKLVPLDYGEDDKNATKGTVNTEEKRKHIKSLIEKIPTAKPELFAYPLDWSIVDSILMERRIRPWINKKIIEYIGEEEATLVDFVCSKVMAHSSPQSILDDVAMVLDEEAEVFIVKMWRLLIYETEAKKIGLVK
active: [14] -0.24 | [7] 0.285
inactive: [1] -0.025 | [2] -0.109 | [3] -0.133 | [4] 0.058 | [5] -0.164 | [15] 0.03 | [6] -0.091 | [16] -0.094 | [17] 0.014 | [8] 0.112 | [9] 0.022 | [18] 0.022 | [19] -0.044 | [10] -0.035 | [11] 0.001 | [20] 0.043 | [12] -0.024 | [13] 0.052

RAD50 isoform 2 (UniProt Q92878)
UniProt Q92878, sequence (Q92878 whole entry, looked up): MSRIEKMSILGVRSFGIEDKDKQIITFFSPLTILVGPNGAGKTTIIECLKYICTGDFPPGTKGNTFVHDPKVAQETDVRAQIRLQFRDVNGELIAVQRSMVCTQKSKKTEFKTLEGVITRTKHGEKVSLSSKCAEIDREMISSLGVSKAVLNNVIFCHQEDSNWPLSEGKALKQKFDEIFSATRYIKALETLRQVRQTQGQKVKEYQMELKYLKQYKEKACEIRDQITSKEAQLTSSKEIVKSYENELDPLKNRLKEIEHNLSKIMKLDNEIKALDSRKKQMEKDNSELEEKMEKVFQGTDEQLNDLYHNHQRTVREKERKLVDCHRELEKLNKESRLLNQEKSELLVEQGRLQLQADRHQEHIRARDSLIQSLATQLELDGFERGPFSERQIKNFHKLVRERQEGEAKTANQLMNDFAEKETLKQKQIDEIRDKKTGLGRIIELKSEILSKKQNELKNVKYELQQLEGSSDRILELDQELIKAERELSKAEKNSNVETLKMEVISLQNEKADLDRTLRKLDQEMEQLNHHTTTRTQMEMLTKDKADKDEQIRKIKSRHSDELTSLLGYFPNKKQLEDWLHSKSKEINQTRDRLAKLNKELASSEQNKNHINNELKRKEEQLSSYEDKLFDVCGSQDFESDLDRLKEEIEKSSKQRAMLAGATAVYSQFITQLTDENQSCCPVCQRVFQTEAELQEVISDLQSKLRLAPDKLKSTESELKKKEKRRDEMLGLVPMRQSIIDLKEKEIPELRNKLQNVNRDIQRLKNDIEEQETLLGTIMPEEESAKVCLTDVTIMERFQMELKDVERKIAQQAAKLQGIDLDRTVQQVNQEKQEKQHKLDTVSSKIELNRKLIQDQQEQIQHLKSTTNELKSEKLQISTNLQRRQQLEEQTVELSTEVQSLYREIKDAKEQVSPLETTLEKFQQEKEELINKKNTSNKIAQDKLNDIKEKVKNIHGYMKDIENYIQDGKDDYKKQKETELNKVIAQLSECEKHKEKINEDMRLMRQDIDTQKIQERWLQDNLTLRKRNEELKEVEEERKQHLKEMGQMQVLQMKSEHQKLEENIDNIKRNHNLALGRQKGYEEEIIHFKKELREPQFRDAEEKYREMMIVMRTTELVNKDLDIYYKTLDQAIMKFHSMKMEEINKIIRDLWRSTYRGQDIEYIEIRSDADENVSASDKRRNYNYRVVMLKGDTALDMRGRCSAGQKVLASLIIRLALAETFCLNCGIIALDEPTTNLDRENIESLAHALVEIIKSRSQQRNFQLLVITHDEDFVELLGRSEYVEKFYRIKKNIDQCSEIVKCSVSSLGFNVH
inactive: [1] 0.012 | [2] -0.024 | [3] -0.084 | [4] -0.025 | [5] 0 | [14] -0.103 | [15] 0.006 | [6] 0.006 | [16] 0.008 | [17] -0.019 | [7] -0.002 | [8] 0.008 | [9] 0.036 | [18] -0.016 | [19] 0 | [10] 0.002 | [11] 0.031 | [20] 0.007 | [12] -0.002 | [13] 0.02

RABGAP1L isoform 5 (UniProt Q5R372)
inactive: [1] -0.027 | [2] 0.017 | [3] -0.053 | [4] -0.056 | [5] -0.014 | [6] -0.071 | [7] 0.117 | [8] 0.108 | [9] -0.008 | [18] 0.05 | [19] -0.071 | [10] 0.065 | [11] -0.097 | [20] 0.007 | [12] -0.027

RAPGEF4 (UniProt Q8WZA2)
UniProt Q8WZA2, sequence (Q8WZA2 whole entry, looked up): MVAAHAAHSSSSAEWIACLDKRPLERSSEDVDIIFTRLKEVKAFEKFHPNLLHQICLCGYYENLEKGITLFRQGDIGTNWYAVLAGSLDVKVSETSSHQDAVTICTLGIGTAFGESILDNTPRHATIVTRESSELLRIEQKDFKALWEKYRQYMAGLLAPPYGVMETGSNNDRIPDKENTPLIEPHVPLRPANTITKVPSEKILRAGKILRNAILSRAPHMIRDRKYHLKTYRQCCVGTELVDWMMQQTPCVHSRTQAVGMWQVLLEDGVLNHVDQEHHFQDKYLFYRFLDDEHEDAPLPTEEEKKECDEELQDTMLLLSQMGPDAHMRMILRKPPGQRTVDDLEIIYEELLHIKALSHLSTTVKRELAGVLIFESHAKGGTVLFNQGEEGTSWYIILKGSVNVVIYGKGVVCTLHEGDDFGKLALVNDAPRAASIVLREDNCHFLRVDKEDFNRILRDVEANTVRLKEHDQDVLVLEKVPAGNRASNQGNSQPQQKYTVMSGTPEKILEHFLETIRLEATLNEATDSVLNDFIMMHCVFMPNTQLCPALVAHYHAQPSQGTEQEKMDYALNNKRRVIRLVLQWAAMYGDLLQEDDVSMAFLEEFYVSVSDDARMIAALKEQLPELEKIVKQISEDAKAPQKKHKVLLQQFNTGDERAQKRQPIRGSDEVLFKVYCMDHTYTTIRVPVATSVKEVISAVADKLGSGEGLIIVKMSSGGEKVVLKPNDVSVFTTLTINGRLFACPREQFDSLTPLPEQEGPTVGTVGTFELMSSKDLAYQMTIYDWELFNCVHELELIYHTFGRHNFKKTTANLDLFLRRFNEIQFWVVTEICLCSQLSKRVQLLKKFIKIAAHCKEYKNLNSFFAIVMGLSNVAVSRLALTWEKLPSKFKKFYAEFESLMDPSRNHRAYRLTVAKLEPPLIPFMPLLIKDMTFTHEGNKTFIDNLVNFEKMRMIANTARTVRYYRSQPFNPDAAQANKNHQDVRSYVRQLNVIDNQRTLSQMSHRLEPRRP
inactive: [1] 0.045 | [2] -0.033 | [3] 0.04 | [4] 0.333 | [5] -0.114 | [14] -0.057 | [15] -0.063 | [6] 0.083 | [16] 0.059 | [17] -0.123 | [7] 0.549 | [8] 0.053 | [9] -0.078 | [18] 0.021 | [19] -0.145 | [20] 0.187

RPS19 (UniProt P39019)
inactive: [1] -0.024 | [2] 0.001 | [3] 0.178 | [4] 0.089 | [5] 0.07 | [14] 0.167 | [15] 0.136 | [6] 0.064 | [16] 0.028 | [17] -0.004 | [7] 0 | [8] 0.102 | [9] -0.015 | [18] 0.113 | [19] -0.114 | [10] -0.024 | [11] -0.049 | [20] -0.12 | [12] 0.059 | [13] -0.137

RAD50, A0A494C0Y7
inactive: [1] -0.101 | [2] 0.048 | [3] -0.026 | [4] -0.079 | [14] -0.146 | [15] -0.206 | [6] 0.198 | [16] 0.15 | [17] -0.055 | [7] -0.054 | [8] 0.001 | [9] -0.021 | [18] -0.05 | [19] 0.127 | [10] -0.077 | [20] 0.035 | [12] -0.142 | [13] 0.085

RBM22 (UniProt Q9NW64)
UniProt Q9NW64, sequence (Q9NW64 whole entry, looked up): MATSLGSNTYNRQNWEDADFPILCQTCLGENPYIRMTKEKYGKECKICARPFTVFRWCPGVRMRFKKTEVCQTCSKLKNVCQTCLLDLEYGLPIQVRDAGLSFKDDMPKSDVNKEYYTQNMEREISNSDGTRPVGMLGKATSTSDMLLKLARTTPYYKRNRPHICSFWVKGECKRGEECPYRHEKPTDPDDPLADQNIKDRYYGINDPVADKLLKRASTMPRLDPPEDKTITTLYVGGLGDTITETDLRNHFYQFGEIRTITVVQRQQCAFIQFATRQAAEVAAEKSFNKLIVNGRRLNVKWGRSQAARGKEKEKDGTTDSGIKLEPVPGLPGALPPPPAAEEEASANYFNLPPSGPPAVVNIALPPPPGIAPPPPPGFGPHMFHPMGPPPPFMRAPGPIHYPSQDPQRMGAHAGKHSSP
inactive: [1] 0.016 | [2] -0.013 | [3] 0.081 | [4] -0.065 | [5] -0.037 | [14] -0.05 | [15] 0.04 | [6] -0.155 | [16] 0.036 | [17] 0.012 | [7] -0.105 | [8] 0.096 | [9] 0 | [18] 0.056 | [19] -0.002 | [10] 0.021 | [11] -0.058 | [20] 0.083 | [12] 0.036 | [13] -0.031

RFC3 (UniProt P40938)
UniProt P40938, sequence (P40938 whole entry, looked up): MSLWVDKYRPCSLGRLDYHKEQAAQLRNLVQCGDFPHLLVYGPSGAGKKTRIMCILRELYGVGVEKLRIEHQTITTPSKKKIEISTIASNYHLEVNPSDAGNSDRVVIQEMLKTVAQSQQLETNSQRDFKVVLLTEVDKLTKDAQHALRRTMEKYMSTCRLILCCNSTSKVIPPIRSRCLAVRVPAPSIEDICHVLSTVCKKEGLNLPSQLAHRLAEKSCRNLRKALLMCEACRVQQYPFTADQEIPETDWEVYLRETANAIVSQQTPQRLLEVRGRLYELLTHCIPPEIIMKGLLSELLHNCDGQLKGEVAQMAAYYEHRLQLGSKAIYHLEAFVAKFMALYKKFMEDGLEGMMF
inactive: [1] -0.021 | [2] 0.032 | [3] -0.036 | [4] 0.023 | [5] 0.031 | [14] -0.052 | [15] -0.011 | [6] 0.007 | [16] 0.062 | [17] -0.058 | [7] 0.125 | [8] -0.046 | [9] -0.026 | [18] -0.088 | [19] -0.021 | [10] -0.042 | [11] 0.008 | [20] 0.024 | [12] 0.037 | [13] 0.035
